The values that follow come from PubChem BioAssay (NCATS).

Results filed as inconclusive are left out. Calls of active or inactive are those of the source. The call rests on the fitted dose curve; in most records, active means well fitted inhibition curve with a large enough effect; inconclusive means small, poorly fitted or top-dose-only effect; inactive means flat fitted curve, though single readings scatter.

What all share (test): qHTS profiling for inhibitors of Plasmodium falciparum proliferation (AID 504749); further: nearly all actives have a fitted effect of over 60% in size
In general terms: Quantitative high-throughput screening tests each substance at several concentrations.

One assay relates to CP247. The settings on record: P. falciparum in erythrocytes, SYBR Green DNA, 72 h; series mostly up to 28.7 µM. The procedure, abridged:
(§1)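 Infected RBCs, 0.3% parasitemia/2.5% Hct final; cpd 72 h, 37 C, 5% CO2; lysis buffer with saponin/triton/SYBR Green I, o/n RT dark; FI 485/535; norm. to artemisinin (0.29 uM) and DMSO.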

Another assay concerns CP250. The settings on record: P. falciparum in erythrocytes, SYBR Green DNA, 72 h; series mostly up to 28.7 µM. The procedure, abridged:
as §1

Another assay deals with CP252. The settings on record: P. falciparum in erythrocytes, SYBR Green DNA, 72 h; series mostly up to 28.7 µM. Put shortly:
as §1

Another assay concerns CP260. The settings on record: P. falciparum in erythrocytes, SYBR Green DNA, 72 h; series mostly up to 28.7 µM. The procedure, abridged: as §1
The test system of another assay is CP262. The conditions noted are these: P. falciparum in erythrocytes, SYBR Green DNA, 72 h; series mostly up to 28.7 µM. The procedure, abridged:
as §1

A further assay relates to CP265. The settings on record: P. falciparum in erythrocytes, SYBR Green DNA, 72 h; series mostly up to 28.7 µM. Put shortly: as §1
A further assay deals with CP266. The conditions noted are these: P. falciparum in erythrocytes, SYBR Green DNA, 72 h; series mostly up to 28.7 µM. The procedure, abridged: as §1
In the next assay the test system is CP268. The conditions noted are these: P. falciparum in erythrocytes, SYBR Green DNA, 72 h; series mostly up to 28.7 µM. Put shortly:
as §1

In the next assay the test system is CP269. The conditions noted are these: P. falciparum in erythrocytes, SYBR Green DNA, 72 h; series mostly up to 28.7 µM. Put shortly: as §1
The subject of the next assay is CP286. The conditions noted are these: P. falciparum in erythrocytes, SYBR Green DNA, 72 h; series mostly up to 28.7 µM. The procedure, abridged: as §1
The test system of another assay is CP291. The settings on record: P. falciparum in erythrocytes, SYBR Green DNA, 72 h; series mostly up to 28.7 µM. The procedure, abridged: as §1
The subject of the next assay is CP297. The conditions noted are these: P. falciparum in erythrocytes, SYBR Green DNA, 72 h; series mostly up to 28.7 µM. Put shortly:
as §1

The next assay relates to CP305. The settings on record: P. falciparum in erythrocytes, SYBR Green DNA, 72 h; series mostly up to 28.7 µM. Put shortly: as §1
A further assay deals with CP315. The settings on record: P. falciparum in erythrocytes, SYBR Green DNA, 72 h; series mostly up to 28.7 µM. The procedure, abridged: as §1
The subject of a further assay is CP325. The conditions noted are these: P. falciparum in erythrocytes, SYBR Green DNA, 72 h; series mostly up to 28.7 µM. Put shortly:
as §1

The test system of the next assay is CP329. The conditions noted are these: P. falciparum in erythrocytes, SYBR Green DNA, 72 h; series mostly up to 28.7 µM. The procedure, abridged: as §1
For another assay, the system named is DFO2036. The settings on record: P. falciparum in erythrocytes, SYBR Green DNA, 72 h; series mostly up to 28.7 µM. Put shortly: as §1
The test system of the next assay is DIV14. The conditions noted are these: P. falciparum in erythrocytes, SYBR Green DNA, 72 h; series mostly up to 28.7 µM. The procedure, abridged:
as §1

The test system of the next assay is CP256. The conditions noted are these: P. falciparum in erythrocytes, SYBR Green DNA, 72 h. The procedure, abridged:
as §1

A further assay deals with CP335. The conditions noted are these: P. falciparum in erythrocytes, SYBR Green DNA, 72 h. Put shortly: as §1
Potency means the concentration at half of the fitted maximal effect.

In the case of `CCCOc1ccc2nc(NC(=O)OC)sc2c1`, the Potency entry in the assay on CP247, in the assay with CP250, in the assay with CP252, in the assay on CP260, in the assay with CP265 and in the assay with CP266 was “inactive” throughout. In addition, the Potency entry in the assay on CP268, in the assay with CP269, in the assay on CP286, in the assay with CP291, in the assay on CP297 and in the assay on CP305 was “inactive” each time. In addition, the Potency entry in the assay on CP315, in the assay on CP325, in the assay with CP329, with DFO2036 and in the assay on DIV14 was “inactive” throughout. In the assay with CP262, the call was inactive.

On to `COC1C(OC(=O)/C=C/C=C/C=C/C=C/C(=O)O)CCC2(CO2)C1C1(C)OC1CC=C(C)C` (centres undefined), for which the Potency in the assay with CP256 is 70.8 nM (active); in the assay on CP268, 3380 nM (active); in the assay with CP291, 8490 nM (active); with CP315, 1690 nM (active); in the assay with CP325 it was 7570 nM (active); in the assay on CP329, 601 nM (active). For the same compound, the Potency in the assay on DIV14 is 379 nM (active).

As to `C=CCNC1=C2C[C@@H](C)C[C@H](OC)[C@H](O)[C@@H](C)/C=C(\C)[C@H](OC(N)=O)[C@@H](OC)/C=C\C=C(/C)C(=O)NC(=CC1=O)C2=O`, the Potency in the assay on CP247 is 2240 nM (active); with CP250 it was 2240 nM (active); in the assay with CP252, 1780 nM (active); in the assay with CP256, 2240 nM (active); in the assay on CP260 it was 2240 nM (active); in the assay with CP265 it was 2000 nM (active). Also, the Potency is 10700 nM (active) in the assay on CP266; 5360 nM (active) in the assay with CP268; 1690 nM (active) in the assay on CP269; 3550 nM (active) with CP286; 4260 nM (active) in the assay on CP291; 1690 nM (active) with CP297. The Potency in the assay on CP305 was 4780 nM (active); in the assay on CP315, 3790 nM (active); with CP325 it was 4260 nM (active); with CP329, 4260 nM (active); in the assay on CP335 it was 1690 nM (active); with DFO2036, 2000 nM (active). The Potency in the assay on DIV14 was 1510 nM (active).
